Results from article PMC12136788.
Whole data set: some 24,000 sequences, median “enrichment r” near 0.99, cut for the highest 2% near 3.7. Only a selection was taken, and the highest values are over-represented in it overall.

T1: UNK ZnF1-3 (human, UniProt Q9C0B0 31-174)
T1 sequence: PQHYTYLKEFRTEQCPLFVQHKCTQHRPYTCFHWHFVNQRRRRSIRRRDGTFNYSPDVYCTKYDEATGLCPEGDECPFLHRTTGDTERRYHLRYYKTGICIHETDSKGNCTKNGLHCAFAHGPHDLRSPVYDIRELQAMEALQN

B1: chrX:140365796:140365797:-_ENSMUSG00000031285_ENSMUST00000033642|mus_mus|mus_mus_mus_hu_False|48_108 (ssRNA)
RNA: GGGAGUUCUACAGUCCGACGAUCCUUCUCAUUACUUAGUGCCUGCAAGGUUCUGGUUCGGUAGAAGCUACAGUGGGCGCUGUGAGUGGGACUUGGAAACCCAUUCAUCCGGGAGCCUCGCAUGUUCCUGGAUGUCUUAUCUCUCAACAGAGGAUUGAGCAUCA
B2: chr11:100882373:100882374:+_ENSMUSG00000019302_ENSMUST00000044721|mus_mus|mus_mus_mus_hu_True|28_28 (ssRNA)
RNA: GGGAGUUCUACAGUCCGACGAUCUUCCUGGUUUGUGUUGAUUUCCUUCAGUUCAUUUUCAAUCUUCUCAAAAUUGGCCUCUAAGUCAAUCAUGUCCCGGGGGAAGGGCACCUCUGGGUUUUCACCGGUGUCCAUAAUCGGAAUCAACAGAGGAUUGAGCAUCA
B3: chr1:88750987:88750988:+_ENSMUSG00000053333_ENSMUST00000065694|mus_mus|motif|central (ssRNA)
RNA: GGGAGUUCUACAGUCCGACGAUCUGAUAAGCCUCUUGUGUCCUGUGGUAUGGGGGUGUUCUCAUCUUUCAUAACUGGAGUACGGGAAUCUUCUUUUCCUCUGUCAGGAGUAGAGAUUGACAAUUUCUUAACACCAUCAACCAGCAACAGAGGAUUGAGCAUCA
B4: chr1:225611761:225611762:-_ENSG00000143815_ENST00000272163|hu_mus|hu_hu_hu_mus_True|8_108 (ssRNA)
RNA: GGGAGUUCUACAGUCCGACGAUCCCAGGCCAUCGACCUCUGACCACUUCACCCUCAACAAACUUCCUACUUGGCAUUUUCUAAAAUUAGUCUGGCCGCGCUCCGGCGGGAACUCCAGCCACUCCAGGGAGAAUAGUAGCAGCCCAACAGAGGAUUGAGCAUCA
B5: chr1:180971808:180971809:-_ENSG00000135823_ENST00000258301|hu_mus|FALSE|FALSE (ssRNA)
RNA: GGGAGUUCUACAGUCCGACGAUCUUUUCUUAUGCUCAAUUCAGUUGCAUCCAAGUUGAAUUUUCUAGGAUUUGCUUCAACUAUGCUGAUGGUUUCAUCGAGGUCCUCCAGAUCCCACUCUAUGCUGCGGAGAUUGUUCCUCAGCAACAGAGGAUUGAGCAUCA
B6: 5721493_5721695_819_3pUTR_ENSMUSG00000024937_ENSMUST00000075606|mouse|control|control (ssRNA)
RNA: GGGAGUUCUACAGUCCGACGAUCCUCCUCAUCACUCUCAGCAAAGUCAUCCAGGUUUCCCACGUCACUAGGCUUCACACUCAUGAGGCUGGCCAGACUCUGCAUGUCAUCAUCCGUGGCACGGCCUUCUCGCAGCAGCACCCCCAACAGAGGAUUGAGCAUCA
B7: chr17:57746147:57746148:+_ENSG00000141367_ENST00000269122|hu_hu|FALSE|FALSE (ssRNA)
RNA: GGGAGUUCUACAGUCCGACGAUCUUGCCCAGUCUUGCAAGCUGCCUGAAUAUAUUUAAAGUGCACAUCUGGGUCCUGGCUAAAGUUAACAAUGGAUCCCAGAAAAUAAAAGAGACCUUCAAAACUCUUGAAAGAUUCAAAAAGCAACAGAGGAUUGAGCAUCA
B8: chr2:49626764:49626765:+_ENSMUSG00000026764_ENSMUST00000028102|mus_hu|FALSE|FALSE (ssRNA)
RNA: GGGAGUUCUACAGUCCGACGAUCGCACACAUCUGUACACACAGAAACUCUACACAGCUCAAAAGACCUGAAACUGGUGUACUGCAGAUGGCUGGAGUAAGCAAGUAUAAAAAAAAAAUGGAAACUGUAGGGGGGGAAAAAUAACAACAGAGGAUUGAGCAUCA
B9: chr19:8913615:8913616:-_ENSMUSG00000071658_ENSMUST00000096259|mus_hu|mus_mus_mus_hu_False|98_108 (ssRNA)
RNA: GGGAGUUCUACAGUCCGACGAUCAGGGGGGCACCAAACCCUGCCUCAAAUGGGUGCCCCACCCAGUAGGGAGUUGCAGCUGAAAGUAUCUGAUGCAGAAGCAGUGACUAUACGAAAGGAGGCCCCUGGGGAGGGCCAGGCCAGCAACAGAGGAUUGAGCAUCA
B10: chr10:112657927:112657928:+_ENSG00000150593_ENST00000280154|hu_mus|FALSE|FALSE (ssRNA)
RNA: GGGAGUUCUACAGUCCGACGAUCAAAAAAAAAAAAAAAAAAAAAAACAAUAACAAAAACAAAAGGAAAAGAAAACCUGUACUGACAACUCUUACAGUUGAGAUCUGUUCUUGGUAACACCUAAGACUGUAAGAGUUGCUGUGCCAACAGAGGAUUGAGCAUCA
B11: chr8:81717444:81717445:+_ENSMUSG00000071064_ENSMUST00000098614|mus_mus|FALSE|FALSE (ssRNA)
RNA: GGGAGUUCUACAGUCCGACGAUCUAAUGUACACAAACCUUGACAGUAUGAGCGUCUGAACAUAAUAUGAGGAGUUAAAAAAAAAGAAAGAAAGAAAGAAAGAAAGAAAGAGAGAGAGAAAGAAAAGAAAGGACAGGAGAGAGACAACAGAGGAUUGAGCAUCA
B12: chr1:58468927:58468928:-_ENSMUSG00000026034_ENSMUST00000148330|mus_mus|mus_mus_mus_hu_False|18_48 (ssRNA)
RNA: GGGAGUUCUACAGUCCGACGAUCAAUUACUGAAAAAGAUGUUCAUUACCUUAGCUAUGUACUUAAUGAACCAAAUUACCCAAACAACAUAAAAUGUGCAAUAUAAAAAUGUUAAGAAAAUAACUUACUGUACAAAAUAACUUACAACAGAGGAUUGAGCAUCA
B13: chr10:33214929:33214930:-_ENSG00000150093_ENST00000302278|hu_hu|hu_hu_hu_mus_True|18_78 (ssRNA)
RNA: GGGAGUUCUACAGUCCGACGAUCAACAAGUUCAUUGAAAAACUCUCCUCUGUCAGUAAGACUGAGCACAUUUUUGUAGCUAAAUGGGCUGGUGCAGUUUUGUUCACUUGUACAAGGGUUCCUGAGCUUUGCUGGGGUUGUGCUCAACAGAGGAUUGAGCAUCA
B14: chr13:55803104:55803105:+_ENSMUSG00000045767_ENSMUST00000057844|mus_hu|FALSE|FALSE (ssRNA)
RNA: GGGAGUUCUACAGUCCGACGAUCGCACAGCACCAGUAAGUAGAUGUGCUGGAGGGUAGAGGAAGAGGAAUGAAUGUACGAAAGGCAGGGGAGAAAGGGAAGGGUAUGUAUAACAAAAUAAGGAAGGAAAAUAAACUGAAAGGGCAACAGAGGAUUGAGCAUCA
B15: chr1:178664722:178664723:-_ENSMUSG00000057335_ENSMUST00000057037|mus_mus|motif|central (ssRNA)
RNA: GGGAGUUCUACAGUCCGACGAUCAGUCGUUGUUGCUGUCUUGCAGGGUCCUUACAAAUGUGUAAGACUGACAAAGGGUUACGGUGGACCUACAGGGAAACACAGAAGCAAUUCAAUGACUGGGAGUGCAACUAUCAACUACUCCAACAGAGGAUUGAGCAUCA
B16: chr19:8913615:8913616:-_ENSMUSG00000071658_ENSMUST00000096259|mus_hu|mus_mus_mus_hu_False|1_38 (ssRNA)
RNA: GGGAGUUCUACAGUCCGACGAUCAGGGUACCAAAACCUUCUGCCUGAAAUGGGUGCCCCACCCAGUAGGGAGUUGCAGCUGAAAGUAUCUGAUGCACUGACAGUUACUAUACGAAAGGAGGCCCCUGGGGAGGGCCCGAGAUCCAACAGAGGAUUGAGCAUCA
B17: chr2:47387792:47387793:-_ENSG00000143933_ENST00000272298|hu_hu|motif|central (ssRNA)
RNA: GGGAGUUCUACAGUCCGACGAUCUUAGGACAAUGACAGUAAGAUAAGGGAAGAAAACAUGGAGGAAUGAAGUCCGGAUUACGGUACAUGCAUAUUUUUUUGACAGUAGGGAGAAACCUUUUACAGAUAAGUUACAAACAAAGACAACAGAGGAUUGAGCAUCA
B18: chr4:148551591:148551592:-_ENSMUSG00000063077_ENSMUST00000060537|mus_hu|mus_mus_mus_hu_False|28_68 (ssRNA)
RNA: GGGAGUUCUACAGUCCGACGAUCACCUGACAAAAUUAAAUAUCCCUGUAAAUUAGACAAUAAGCAGCAGGUAACAAAGUCUUUGCUUUGGAAUAUGUGCCAGGAAAAAUCAUGUUUUUUUUAGAUCUCAAGAGACAGUUCACACAACAGAGGAUUGAGCAUCA
B19: chr7:54825262:54825263:-_ENSG00000132432_ENST00000352861|hu_hu|hu_hu_hu_mus_False|68_108 (ssRNA)
RNA: GGGAGUUCUACAGUCCGACGAUCCUGACUUGGCUCAUCCACAAACUGCAUUACCUGAUCCAUGUUUUACCCAACCGGGAUUGAGAGCGUAGAGACACGUAGCUCAGGAGAGAACCGAGCCCAACGGAACCGGAAGCUGGCAACCAACAGAGGAUUGAGCAUCA
B20: chr5:73697939:73697940:+_ENSMUSG00000029152_ENSMUST00000031038|mus_mus|motif|central (ssRNA)
RNA: GGGAGUUCUACAGUCCGACGAUCUCCUUGGGCAAUAUGGUCAGUAAUACCAGUGGGAGUGGACUCGUUCAUAGAAGCACGGAAUGGAAUUGGCUCAUAACGAGGAAGCGCCUCCUUUUCUAUGUUGUCUGCUGCUGGAGAUGUCAACAGAGGAUUGAGCAUCA
B21: chr10:98281081:98281082:-_ENSG00000077147_ENST00000371142|hu_mus|motif|central (ssRNA)
RNA: GGGAGUUCUACAGUCCGACGAUCAUCGCAAUACAGUCCCCCAGUCAGUCUGUACAUCCAAAUGCAUCCAGGAACCGGCACCGGCGCGACAUUAUUAAUGUUAUAUACAUUUAUUGCCCCCCUUGUUUUGUUUAAUAAUUUCUUCAACAGAGGAUUGAGCAUCA
B22: chr2:47388980:47388981:-_ENSG00000143933_ENST00000272298|hu_mus|hu_hu_hu_mus_True|68_98 (ssRNA)
RNA: GGGAGUUCUACAGUCCGACGAUCUUCAUCUGUUAACUUCUCUCCAAGGUUUGUCAUCACAUGGCGAAGUUCUGCAGCACUAAUAUAGCCAUUGCCAUCCUUAUCAAACACACGGAAUGCUUCUCUAAUCUCUUCUUCACUGUCCAACAGAGGAUUGAGCAUCA

biological target: T1, UNK ZnF1-3; assay: nsRBNS (natural sequence RNA bind-n-seq); RBNS binding buffer (assumed for nsRBNS): 25 mM Tris pH 7.5, 150 mM KCl, 3 mM MgCl2, 0.01% Triton X-100, 500 ug/ml BSA, 20 U/ml SUPERase-In, 4 C; UNK is unkempt and MSI1 is Musashi-1; names of the RNAs are library labels; protein concentration not given here; high values mean tight binding

Binder | binding signal
B1 | 0.604 enrichment R
B2 | 0.609 enrichment R
B3 | 0.776 enrichment R
B4 | 1.34 enrichment R
B5 | 0.284 enrichment R
B6 | 0.928 enrichment R
B7 | 2.24 enrichment R
B8 | 9.96 enrichment R
B9 | 1.63 enrichment R
B10 | 8.87 enrichment R
B11 | 4.04 enrichment R
B12 | 0.974 enrichment R
B13 | 1.36 enrichment R
B14 | 5.32 enrichment R
B15 | 1.23 enrichment R
B16 | 1.39 enrichment R
B17 | 1.89 enrichment R
B18 | 1.18 enrichment R
B19 | 1.72 enrichment R
B20 | 1.27 enrichment R
B21 | 1.36 enrichment R
B22 | 0.882 enrichment R
